Reference: PubChem BioAssay (NCI)
This is part of a sample that, as a whole, favours compounds with a hit. Of some 79,000 tested, about 15% had one in any assay. Active and inactive are the calls of the source. Cut-off read from the data, not from the text of the source: active = growth inhibition above about 70%; inactive = the rest.

Legend:
[1] = NCI Yeast Anticancer Drug Screen. Data for the rad52 strain (AID 147);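 note: 0% = growth of vehicle-treated control cultures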; settings: S. cerevisiae rad52 mutant growth inhibition, active compounds read high
Outline: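 Vehicle-treated cultures served as the reference for growth inhibition of compound-exposed yeast bearing a DNA repair mutation.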

[2] = NCI Yeast Anticancer Drug Screen. Data for the wt1 strain (AID 149);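 note: 0% = growth of vehicle-treated wt1 cultures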; settings: S. cerevisiae wt1 strain (SPY 50644) growth inhibition, active compounds read high
Outline: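 wt1 strain grown with compound or vehicle; inhibition taken from the growth difference.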

[3] = NCI Yeast Anticancer Drug Screen. Data for the rad50EPP+ strain (AID 151);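 note: 0% = growth of vehicle-treated control cultures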; settings: S. cerevisiae rad50 mutant strain, active compounds read high
Outline: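 In this screen, rad50EPP+ yeast were exposed to compounds. Growth inhibition was scored against vehicle-treated controls.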

[4] = NCI Yeast Anticancer Drug Screen. Data for the mgt1 strain (AID 153); settings: S. cerevisiae mgt1 mutant growth inhibition, active compounds read high
Outline: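 mgt1 strain exposed; growth vs vehicle control recorded as inhibition.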

[5] = NCI Yeast Anticancer Drug Screen. Data for the rad50 strain (AID 155);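 note: 0% = growth of vehicle-only cultures of the same strain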; settings: S. cerevisiae rad50 strain growth inhibition, active compounds read high
Outline: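 DNA repair mutant yeast, compound exposure, growth read-out; inhibition is taken relative to vehicle.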

[6] = NCI Yeast Anticancer Drug Screen. Data for the mec2-1 strain (AID 157); settings: S. cerevisiae mec2-1 strain, active compounds read high
Outline: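 Vehicle-treated cultures served as reference for growth inhibition of compound-exposed mec2-1 yeast.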

[7] = NCI Yeast Anticancer Drug Screen. Data for the rad14 strain (AID 159);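 note: 0% = growth of vehicle-treated control cultures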; settings: S. cerevisiae rad14 strain growth inhibition, active compounds read high
Outline: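 DNA repair-defective yeast, compound-exposed; % growth inhibition derived by comparison with vehicle-treated controls.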

[8] = NCI Yeast Anticancer Drug Screen. Data for the sgs1 mgt1 strain (AID 161);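 note: 0% = growth of cultures given vehicle only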; settings: S. cerevisiae sgs1 mgt1 strain, active compounds read high
Outline: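 Mutant yeast exposed to compound; growth scored against vehicle-only wells.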

[9] = NCI Yeast Anticancer Drug Screen. Data for the cln2 rad14 strain (AID 165);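 note: 0% = growth equal to vehicle treated cultures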; settings: S. cerevisiae cln2 rad14 strain, active compounds read high
Outline: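 Each compound was tested on cln2 rad14 yeast. Inhibition of growth was calculated against vehicle-exposed controls.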

[10] = NCI Yeast Anticancer Drug Screen. Data for the bub3 strain (AID 167); settings: S. cerevisiae bub3 mutant strain, active compounds read high
Outline: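 In this screen, a yeast mutant lacking normal mitotic checkpoint function is challenged with compound. Relative growth versus vehicle gives the inhibition value.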

[11] = NCI Yeast Anticancer Drug Screen. Data for the wt2 strain (AID 169);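 note: 0% = growth of vehicle-treated yeast cultures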; settings: S. cerevisiae wt2 strain growth inhibition, active compounds read high
Outline: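 Inhibition of yeast growth was determined after compound treatment, normalised to controls receiving only vehicle.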

[12] = NCI Yeast Anticancer Drug Screen. Data for the mlh1 strain (AID 171);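 note: 0% = growth of vehicle-treated control cultures of the same strain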; settings: S. cerevisiae mlh1 strain growth inhibition, active compounds read high
Outline: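 Vehicle-normalised growth inhibition of a repair- or checkpoint-altered yeast strain following compound treatment.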

[13] = NCI Yeast Anticancer Drug Screen. Data for the sgs1 strain (AID 173);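 note: 0% = growth of vehicle-only control cultures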; settings: S. cerevisiae sgs1 mutant, active compounds read high
Outline: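 Screen format: yeast with repair or checkpoint alterations, compound exposure, growth read relative to vehicle.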

[14] = NCI Yeast Anticancer Drug Screen. Data for the mlh1 rad18 strain (AID 175); settings: S. cerevisiae mlh1 rad18 strain growth inhibition, active compounds read high
Outline: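 Vehicle-treated cultures served as the reference for growth inhibition in a yeast strain carrying DNA damage repair alterations exposed to each compound.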

[15] = NCI Yeast Anticancer Drug Screen. Data for the rad18 strain (AID 177); settings: S. cerevisiae rad18 mutant growth inhibition, active compounds read high
Outline: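 Test articles were incubated with altered yeast defective in DNA damage repair. Results are given as inhibition of growth versus vehicle.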

[16] = at 5.0 µM (retest, dose inferred, filed as 0.5)
[17] = at 50.0 µM (retest, dose inferred, filed as 5.0)

Measured: growth inhibition

O=C(O)CNC(c1ccccc1)(c1ccccc1)c1ccccc1
active: [1]; at 33.0 µM 92% | [1]; at 100.0 µM 98% | [2]; at 33.0 µM 83% | [2]; at 100.0 µM 97% | [4]; at 33.0 µM 87% | [4]; at 100.0 µM 96% | [5]; at 33.0 µM 87% | [5]; [17] 97% | [5]; at 50.0 µM 86.3% | [5]; at 100.0 µM 96% | [6]; at 33.0 µM 91% | [6]; [17] 91% | [6]; at 50.0 µM 90% | [6]; at 100.0 µM 99% | [7]; at 33.0 µM 90% | [7]; at 100.0 µM 98% | [8]; [17] 98% | [8]; at 50.0 µM 90.8% | [9]; [17] 99% | [9]; at 50.0 µM 86.3% | [10]; at 33.0 µM 94% | [10]; [17] 97% | [10]; at 50.0 µM 90.7% | [10]; at 100.0 µM 98% | [11]; at 33.0 µM 82% | [11]; at 100.0 µM 98% | [12]; at 33.0 µM 82% | [12]; at 100.0 µM 97% | [13]; at 33.0 µM 89% | [13]; at 100.0 µM 97% | [14]; [17] 91% | [14]; at 50.0 µM 89.9% | [15]; at 33.0 µM 89% | [15]; at 100.0 µM 97%
inactive: [1]; at 1.2 µM -9% | [1]; at 3.7 µM -2% | [1]; at 11.0 µM -2% | [2]; at 1.2 µM -15% | [2]; at 3.7 µM -9% | [2]; at 11.0 µM -25% | [3]; at 1.2 µM 11% | [3]; at 3.7 µM 4% | [3]; at 11.0 µM -6% | [3]; at 33.0 µM -3% | [3]; at 100.0 µM -5% | [4]; at 1.2 µM 19% | [4]; at 3.7 µM 13% | [4]; at 11.0 µM 16% | [5]; at 1.2 µM -10% | [5]; at 3.7 µM -2% | [5]; [16] 43% | [5]; at 11.0 µM -2% | [6]; at 1.2 µM -1% | [6]; at 3.7 µM 12% | [6]; [16] 35% | [6]; at 11.0 µM 6% | [7]; at 1.2 µM -2% | [7]; at 3.7 µM -6% | [7]; at 11.0 µM -6% | [8]; [16] 2% | [9]; [16] 18% | [10]; at 1.2 µM -5% | [10]; at 3.7 µM 13% | [10]; [16] -8% | [10]; at 11.0 µM 24% | [11]; at 1.2 µM -27% | [11]; at 3.7 µM -20% | [11]; at 11.0 µM -9% | [12]; at 1.2 µM -32% | [12]; at 3.7 µM -29% | [12]; at 11.0 µM -20% | [13]; at 1.2 µM 3% | [13]; at 3.7 µM 3% | [13]; at 11.0 µM 5% | [14]; [16] 37% | [15]; at 1.2 µM -5% | [15]; at 3.7 µM -6% | [15]; at 11.0 µM -4%

CC1(C)CC(=O)C(C=NC(=S)C(N)=S)=C(O)C1
inactive: [1]; at 1.2 µM -47% | [1]; at 3.7 µM -57% | [1]; at 11.0 µM -63% | [1]; at 33.0 µM -49% | [1]; at 100.0 µM 69% | [2]; at 1.2 µM -30% | [2]; at 3.7 µM -39% | [2]; at 11.0 µM -37% | [2]; at 33.0 µM -16% | [2]; at 100.0 µM 21% | [3]; at 1.2 µM -43% | [3]; at 3.7 µM -49% | [3]; at 11.0 µM -46% | [3]; at 33.0 µM -51% | [3]; at 100.0 µM -25% | [4]; at 1.2 µM -13% | [4]; at 3.7 µM 0% | [4]; at 11.0 µM 3% | [4]; at 33.0 µM 21% | [5]; at 1.2 µM -15% | [5]; at 3.7 µM -14% | [5]; [16] -26% | [5]; at 11.0 µM -13% | [5]; at 33.0 µM 6% | [5]; [17] 14% | [5]; at 50.0 µM 15.5% | [5]; at 100.0 µM 69% | [6]; at 1.2 µM -40% | [6]; at 3.7 µM -34%
active: [4]; at 100.0 µM 84%
